Results reported in PubChem BioAssay AID1159580 (chemical genetic matrix, 2015).
Where “and” joins values, the source holds several entries; their conditions need not be identical. Equal values may be shown once. Screen size: about 5,500 compounds; about 2,000 (36%) were called active. Another 18% or so got no clear call; they are omitted. Cut-off read from the data, not from the text of the source: active = normalized growth mostly below about 0.91 (no sharp cut-off); inconclusive = no clear call, values can overlap the other calls; inactive = mostly above about 0.92. This is one part of the list.

Assay: chemical genetic growth profiling, strain panel (AID 1159580);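 note: tested at 20 µM; growth read once vehicle control cultures reached saturation at 30 °C; 1 = growth at the plate median or of vehicle wells; lower values mean less growth of the strain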
Conditions: growth OD

Measured: normalized growth

O=c1[nH]oc2c1CCNC2
inactive: S. cerevisiae deletion strains, locus YKL009W, strain mrt4, active compounds read low 0.992 | S. cerevisiae deletion strains, locus YKL068W, active compounds read low 0.982 | S. cerevisiae deletion strains, locus YKL085W, strain MDH1 (second series), active compounds read low 1.03 | S. cerevisiae deletion strains, locus YKL085W, strain MDH1, active compounds read low 1.03 | S. cerevisiae deletion strains, locus YKL160W, strain elf1, active compounds read low 0.99 | S. cerevisiae deletion strains, locus YKL190W, strain CNB1, active compounds read low 1.01 | S. cerevisiae deletion strains, locus YKR001C, strain vps1, active compounds read low 0.977 | S. cerevisiae deletion strains, locus YKR026C, strain gcn3, active compounds read low 1 | S. cerevisiae deletion strains, locus YKR091W, strain srl3, active compounds read low 1 | S. cerevisiae deletion strains, locus YLL001W, strain dnm1, active compounds read low 0.973 | S. cerevisiae deletion strains, locus YLL026W, active compounds read low 0.989 | S. cerevisiae deletion strains, locus YLL041C, strain sdh2, active compounds read low 1.01 | S. cerevisiae deletion strains, locus YLR027C, strain aat2, active compounds read low 0.99 | S. cerevisiae deletion strains, locus YLR039C, strain RIC1, active compounds read low 1.01 | S. cerevisiae deletion strains, locus YLR058C, strain SHM2, active compounds read low 0.999 | S. cerevisiae deletion strains, locus YLR102C, strain apc9, active compounds read low 0.982 | S. cerevisiae deletion strains, locus YLR113W, strain HOG1, active compounds read low 0.974 | S. cerevisiae deletion strains, locus YLR221C, strain rsa3, active compounds read low 0.999 | S. cerevisiae deletion strains, locus YLR258W, strain gsy2, active compounds read low 1 | S. cerevisiae deletion strains, locus YLR262C, strain YPT6 (second series), active compounds read low 1 | S. cerevisiae deletion strains, locus YLR262C, strain YPT6, active compounds read low 0.993 | S. cerevisiae deletion strains, locus YLR268W, strain sec22, active compounds read low 1.01 | S. cerevisiae deletion strains, locus YLR320W, strain mms22, active compounds read low 1.01 | S. cerevisiae deletion strains, locus YLR330W, strain CHS5, active compounds read low 0.986 | S. cerevisiae deletion strains, locus YLR342W, strain FKS1 (second series), active compounds read low 0.989 | S. cerevisiae deletion strains, locus YLR342W, strain FKS1, active compounds read low 0.975 | S. cerevisiae deletion strains, locus YLR357W, strain rsc2, active compounds read low 0.957 | S. cerevisiae deletion strains, locus YLR370C, strain arc18, active compounds read low 1 | S. cerevisiae deletion strains, locus YLR371W, strain rom2, active compounds read low 0.975 | S. cerevisiae deletion strains, locus YLR384C, strain iki3, active compounds read low 0.999 | S. cerevisiae deletion strains, locus YLR418C, strain cdc73, active compounds read low 1.05 | S. cerevisiae deletion strains, locus YML016C, strain PPZ1, active compounds read low 1.01 | S. cerevisiae deletion strains, locus YML032C, strain rad52, active compounds read low 0.954 | S. cerevisiae deletion strains, locus YML120C, strain ndi1, active compounds read low 0.993 | S. cerevisiae deletion strains, locus YML124C, strain tub3, active compounds read low 0.987 | S. cerevisiae deletion strains, locus YMR058W, strain fet3, active compounds read low 1.01 | S. cerevisiae deletion strains, locus YMR078C, strain ctf18, active compounds read low 0.97 | S. cerevisiae deletion strains, locus YMR125W, strain sto1, active compounds read low 0.989 | S. cerevisiae deletion strains, locus YMR129W, active compounds read low 0.996 | S. cerevisiae deletion strains, locus YMR205C, strain PFK2, active compounds read low 0.992 | S. cerevisiae deletion strains, locus YMR223W, strain ubp8, active compounds read low 0.967 | S. cerevisiae deletion strains, locus YMR231W, strain pep5, active compounds read low 0.995 | S. cerevisiae deletion strains, locus YMR263W, strain SAP30, active compounds read low 1.02 | S. cerevisiae deletion strains, locus YMR307W, strain GAS1, active compounds read low 1.06 and 0.998 | S. cerevisiae deletion strains, locus YNL067W, strain RPL9B, active compounds read low 1.03 | S. cerevisiae deletion strains, locus YNL071W, strain lat1, active compounds read low 1.01 | S. cerevisiae deletion strains, locus YNL128W, strain TEP1, active compounds read low 1.03 | S. cerevisiae deletion strains, locus YNL153C, strain GIM3, active compounds read low 1.03 | S. cerevisiae deletion strains, locus YNL175C, strain NOP13, active compounds read low 1.02 | S. cerevisiae deletion strains, locus YNL183C, strain NPR1, active compounds read low 0.924 | S. cerevisiae deletion strains, locus YNL197C, strain WHI3, active compounds read low 1.05 | S. cerevisiae deletion strains, locus YNL209W, strain ssb2, active compounds read low 0.999 | S. cerevisiae deletion strains, locus YNL224C, strain SQS1, active compounds read low 1.02 | S. cerevisiae deletion strains, locus YNL233W, strain BNI4, active compounds read low 1.04 | S. cerevisiae deletion strains, locus YNL248C, strain rpa49, active compounds read low 1.01 | S. cerevisiae deletion strains, locus YNL250W, strain rad50, active compounds read low 0.966 | S. cerevisiae deletion strains, locus YNL271C, strain bni1, active compounds read low 0.989 | S. cerevisiae deletion strains, locus YNL298W, strain CLA4, active compounds read low 0.962 | S. cerevisiae deletion strains, locus YNL307C, strain MCK1, active compounds read low 0.988 | S. cerevisiae deletion strains, locus YNL322C, strain KRE1 (second series), active compounds read low 0.995 | S. cerevisiae deletion strains, locus YNL322C, strain KRE1, active compounds read low 0.999 | S. cerevisiae deletion strains, locus YNR049C, strain mso1, active compounds read low 1 | S. cerevisiae deletion strains, locus YNR052C, strain pop2, active compounds read low 0.955 | S. cerevisiae deletion strains, locus YOL006C, strain TOP1, active compounds read low 1.09 | S. cerevisiae deletion strains, locus YOL012C, strain htz1 1.13 | S. cerevisiae deletion strains, locus YOL147C, strain pex11, active compounds read low 0.979 | S. cerevisiae deletion strains, locus YOR001W, strain rrp6, active compounds read low 0.991 | S. cerevisiae deletion strains, locus YOR061W, strain CKA2, active compounds read low 1 | S. cerevisiae deletion strains, locus YOR069W, strain VPS5, active compounds read low 0.993 | S. cerevisiae deletion strains, locus YOR070C, strain gyp1, active compounds read low 0.999 | S. cerevisiae deletion strains, locus YOR080W, strain dia2, active compounds read low 0.998 | S. cerevisiae deletion strains, locus YOR083W, strain WHI5 (second series), active compounds read low 1 | S. cerevisiae deletion strains, locus YOR083W, strain WHI5, active compounds read low 0.976 | S. cerevisiae deletion strains, locus YOR106W, strain vam3, active compounds read low 1 | S. cerevisiae deletion strains, locus YOR136W, strain idh2, active compounds read low 0.975 | S. cerevisiae deletion strains, locus YOR144C, strain elg1, active compounds read low 0.989 | S. cerevisiae deletion strains, locus YOR184W, strain ser1, active compounds read low 0.955 | S. cerevisiae deletion strains, locus YOR231W, strain MKK1, active compounds read low 1.01 | S. cerevisiae deletion strains, locus YOR265W, strain rbl2, active compounds read low 0.994 | S. cerevisiae deletion strains, locus YOR270C, strain vph1, active compounds read low 1.04 | S. cerevisiae deletion strains, locus YOR290C, strain snf2, active compounds read low 0.995 | S. cerevisiae deletion strains, locus YOR316C, strain cot1, active compounds read low 0.995 | S. cerevisiae deletion strains, locus YPL051W, strain arl3, active compounds read low 0.996 | S. cerevisiae deletion strains, locus YPL055C, strain LGE1, active compounds read low 1.07 and 1.01 | S. cerevisiae deletion strains, locus YPL078C, strain atp4, active compounds read low 0.992 | S. cerevisiae deletion strains, locus YPL106C, strain sse1, active compounds read low 0.985 | S. cerevisiae deletion strains, locus YPL240C, strain hsp82, active compounds read low 1.01 | S. cerevisiae deletion strains, locus YPL241C, strain CIN2, active compounds read low 0.996 | S. cerevisiae deletion strains, locus YPL256C, strain CLN2, active compounds read low 1.01 | S. cerevisiae deletion strains, locus YPR119W, strain clb2, active compounds read low 0.985 | S. cerevisiae deletion strains, locus YPR141C, strain kar3, active compounds read low 0.972 | S. cerevisiae deletion strains, locus YPR163C, strain tif3, active compounds read low 0.968 | S. cerevisiae deletion strains, locus YPR167C, strain met16, active compounds read low 0.993 | S. cerevisiae deletion strains, strain wtn01, active compounds read low 1.01 | S. cerevisiae strains, strain wild type, active compounds read low 0.998
